# Several values for one entry are separate records, joined by “and”; a condition that tells them apart may be missing. Equal entries are not always repeated. Results filed as inconclusive are left out. Entries that show only a call come without a potency. The source holds several records for some structures; these can differ, active in one and inactive in another. Activity calls are given as the source filed them. Calls come from the whole dose curve; as a rule, active = well fitted curve in the direction sought with a large enough effect in the repeat runs; inconclusive = weak or mixed curves; inactive = no such curve, though single readings can be large; an effect the other way counts as inactive or inconclusive.
# Tests used:
# [1] = qHTS RealTime-Glo MT Cell Viability Assay in HepG2 cells - 8 hour (AID 1224873); note: nearly all actives have a fitted effect of over 55% in size
# Outline: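 HepG2 cells (600/well) mixed with RealTime-Glo MT reagent, settled 5 h at 37 C/5% CO2 before compound addition. Nonlytic NanoLuc luminescence from viable-cell prosubstrate reduction read repeatedly during 40 h treatment at 37 C.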
# [2] = A CellTox Green Cytotoxicity Assay to monitor cytotoxicity in HEK293 cells - 24 hour (AID 1224875); note: nearly all actives have a fitted effect of over 45% in size; note: potency is the fitted concentration of half-maximal effect
# Outline: (§1)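 HEK293 cells premixed with CellTox Green dye were seeded at 600 cells/well and left 5 h at 37 C/5% CO2 before pin transfer of 23 nL compound in DMSO. Fluorescence from dye bound to dead-cell DNA was read during 40 h treatment.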
# [3] = A CellTox Green Cytotoxicity Assay to monitor cytotoxicity in HepG2 cells - 16 hour (AID 1224876); note: nearly all actives have a fitted effect of over 45% in size; note: potency is the fitted concentration of half-maximal effect
# Outline: (§2)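 HepG2 cells were seeded together with the CellTox Green dye at 600 cells/well, left 5 h at 37 C/5% CO2, then given compounds in DMSO. Fluorescence from dye bound to dead-cell DNA was read repeatedly over 40 h of treatment at 37 C.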
# [4] = qHTS RealTime-Glo MT Cell Viability Assay in HepG2 cells - 32 hour (AID 1224877); note: nearly all actives have a fitted effect of over 55% in size
# Outline: (§3)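 HepG2 suspension premixed with RealTime-Glo reagents is plated at 600 cells per well and left 5 h at 37 C/5% CO2. Compounds in DMSO then go in, and bioluminescence reflecting viable cell number is recorded over 40 h.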
# [5] = A CellTox Green Cytotoxicity Assay to monitor cytotoxicity in HepG2 cells - 24 hour (AID 1224878); note: nearly all actives have a fitted effect of over 45% in size; note: potency is the fitted concentration of half-maximal effect
# Outline: as §2
# [6] = A CellTox Green Cytotoxicity Assay to monitor cytotoxicity in HepG2 cells - 40 hour (AID 1224879); note: nearly all actives have a fitted effect of over 40% in size; note: potency is the fitted concentration of half-maximal effect
# Outline: as §2
# [7] = qHTS RealTime-Glo MT Cell Viability Assay in HEK293 cells - 0 hour (AID 1224880); note: top concentration of the series differs between compounds; nearly all actives have a fitted effect of over 45% in size
# Outline: (§4)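 HEK293 cells mixed with RealTime-Glo reagents (NanoLuc plus cell-permeant prosubstrate) at 600 cells/well, preincubated 5 h at 37 C/5% CO2, then given 23 nL compound in DMSO. Nonlytic luminescence from viable cells was read at 0, 8, 16, 24, 32 and 40 h.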
# [8] = A CellTox Green Cytotoxicity Assay to monitor cytotoxicity in HEK293 cells - 32 hour (AID 1224881); note: nearly all actives have a fitted effect of over 40% in size; note: potency is the fitted concentration of half-maximal effect
# Outline: as §1
# [9] = A CellTox Green Cytotoxicity Assay to monitor cytotoxicity in HepG2 cells - 0 hour (AID 1224882); note: nearly all actives have a fitted effect of over 35% in size
# Outline: as §2
# [10] = A CellTox Green Cytotoxicity Assay to monitor cytotoxicity in HepG2 cells - 32 hour (AID 1224883); note: nearly all actives have a fitted effect of over 50% in size; note: potency is the fitted concentration of half-maximal effect
# Outline: as §2
# [11] = A CellTox Green Cytotoxicity Assay to monitor cytotoxicity in HEK293 cells - 8 hour (AID 1224884); note: nearly all actives have a fitted effect of over 35% in size
# Outline: as §1
# [12] = qHTS RealTime-Glo MT Cell Viability Assay in HepG2 cells - 16 hour (AID 1224885); note: nearly all actives have a fitted effect of over 50% in size
# Outline: as §3
# [13] = qHTS RealTime-Glo MT Cell Viability Assay in HEK293 cells - 8 hour (AID 1224887); note: nearly all actives have a fitted effect of over 50% in size; note: potency is the fitted concentration of half-maximal effect
# Outline: as §4
# [14] = A CellTox Green Cytotoxicity Assay to monitor cytotoxicity in HEK293 cells - 16 hour (AID 1224888); note: nearly all actives have a fitted effect of over 35% in size
# Outline: as §1
# [15] = qHTS RealTime-Glo MT Cell Viability Assay in HepG2 cells - 0 hour (AID 1224889); note: nearly all actives have a fitted effect of over 50% in size; note: potency is the fitted concentration of half-maximal effect
# Outline: as §3
# [16] = A CellTox Green Cytotoxicity Assay to monitor cytotoxicity in HepG2 cells - 8 hour (AID 1224890); note: nearly all actives have a fitted effect of over 45% in size
# Outline: as §2
# [17] = qHTS assay to identify small molecule antagonists of the estrogen receptor alpha (ER-alpha) signaling pathway using the BG1 cell line in the presence of 0.1 nM 17-beta-estradiol - cell viability counter screen (AID 1259241); note: nearly all actives have a fitted effect of over 40% in size; note: potency is the fitted concentration of half-maximal effect
# Outline: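 Live-cell protease activity (CellTiter-Fluor fluorescence, 30 min) was read in the same wells after VM7Luc4E2 cells had been exposed to compounds with 0.1 nM 17beta-estradiol for 22 hr at 37C.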
# [18] = qHTS RealTime-Glo MT Cell Viability Assay in HEK293 cells - 40 hour (AID 1224874); conditions: RealTime-Glo luminescence; max response: stronger effect = lower value; note: nearly all actives have a fitted effect of over 50% in size; note: potency is the fitted concentration of half-maximal effect
# Outline: as §4
# [19] = qHTS RealTime-Glo MT Cell Viability Assay in HEK293 cells - 24 hour (AID 1224886); note: nearly all actives have a fitted effect of over 50% in size; note: potency is the fitted concentration of half-maximal effect
# Outline: (§5)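 Reads taken at 0, 8, 16, 24, 32 and 40 h from the same wells. HEK293 cells (600/well) carried RealTime-Glo reagents from seeding, with compound added after a 5 h settle at 37 C.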
# [20] = qHTS RealTime-Glo MT Cell Viability Assay in HEK293 cells - 16 hour (AID 1224872); note: nearly all actives have a fitted effect of over 50% in size; note: potency is the fitted concentration of half-maximal effect
# Outline: as §5
smiles,measurement,setting,value
COP(=O)(OC)SCn1c(=O)oc2cc(Cl)cnc21,Potency,[1],inactive
same,Potency,[2],inactive
same,Potency,[3],inactive
same,Potency,[4],inactive
same,Potency,[5],inactive
same,Potency,[6],49 µM (active)
same,Potency,[7],inactive
same,Potency,[8],inactive
same,Potency,[9],inactive
same,Potency,[10],inactive
same,Potency,[11],inactive
same,Potency,[12],inactive
same,Potency,[13],inactive
same,Potency,[14],inactive
same,Potency,[15],inactive
same,Potency,[16],inactive
same,Potency,[17],inactive
CC(=O)c1cc(C(C)(C)C)cc2c1CCC2(C)C,Potency,[1],inactive
same,max response,[18],-21.2% (inactive)
same,Potency,[2],38.9 µM (active)
same,Potency,[4],inactive
same,Potency,[7],inactive
same,Potency,[8],38.9 µM (active)
same,Potency,[9],inactive
same,Potency,[11],inactive
same,Potency,[12],inactive
same,Potency,[19],inactive
same,Potency,[14],inactive
same,Potency,[16],inactive
same,Potency,[17],inactive
Cc1cc(N=Nc2ccccc2C)ccc1N,Potency,[20],21.9 µM (active) and 19.5 µM (active)
same,Potency,[18],21.9 µM (active)
same,Potency,[3],inactive
same,Potency,[4],inactive
same,Potency,[5],inactive
same,Potency,[6],21.9 µM (active) and 19.5 µM (active)
same,Potency,[7],inactive
same,Potency,[9],inactive
same,Potency,[11],inactive
same,Potency,[19],21.9 µM (active) and 19.5 µM (active)
same,Potency,[13],21.9 µM (active) and 19.5 µM (active)
same,Potency,[14],inactive
same,Potency,[15],inactive
same,Potency,[17],24.3 µM (active)
[Cd+2].[Cl-].[Cl-],Potency,[1],inactive
same,Potency,[18],12.4 µM (active)
same,Potency,[2],inactive
same,Potency,[3],55.4 µM (active) and inactive
same,Potency,[5],22.1 µM (active) and 38.9 µM (active)
same,Potency,[6],19.7 µM (active) and 24.5 µM (active)
same,Potency,[7],inactive
same,Potency,[8],44 µM (active) and 15.5 µM (active)
same,Potency,[9],inactive
same,Potency,[10],22.1 µM (active) and 24.5 µM (active)
same,Potency,[11],inactive
same,Potency,[12],inactive
same,Potency,[13],inactive
same,Potency,[14],inactive
same,Potency,[15],inactive
same,Potency,[16],inactive
same,Potency,[17],inactive
CC(C)OC(=O)C(O)(c1ccc(Cl)cc1)c1ccc(Cl)cc1,Potency,[20],30.9 µM (active)
same,Potency,[18],24.5 µM (active)
same,Potency,[5],27.5 µM (active)
same,Potency,[6],38.9 µM (active)
same,Potency,[7],inactive
same,Potency,[8],54.9 µM (active)
same,Potency,[10],27.5 µM (active)
same,Potency,[11],inactive
same,Potency,[19],21.9 µM (active)
same,Potency,[15],inactive
same,Potency,[17],inactive
Oc1ccc(C2(c3ccc(O)cc3)CCCCC2)cc1,Potency,[1],inactive
same,Potency,[18],46.4 µM (active)
same,Potency,[3],inactive
same,Potency,[4],inactive
same,Potency,[5],inactive
same,Potency,[7],inactive
same,Potency,[9],inactive
same,Potency,[12],inactive
same,Potency,[15],inactive
same,Potency,[16],inactive
same,Potency,[17],inactive
CC(C)OC(=S)S,Potency,[1],inactive
same,max response,[18],12.1% (inactive)
same,Potency,[2],inactive
same,Potency,[3],inactive
same,Potency,[4],inactive
same,Potency,[5],inactive
same,Potency,[7],inactive
same,Potency,[8],inactive
same,Potency,[9],inactive
same,Potency,[12],inactive
same,Potency,[14],inactive
same,Potency,[15],inactive
same,Potency,[16],inactive
same,Potency,[17],inactive
CCOC(=O)C1(c2ccccc2)CCN(CCC(C#N)(c2ccccc2)c2ccccc2)CC1,Potency,[20],inactive
same,Potency,[2],inactive
same,Potency,[3],inactive
same,Potency,[4],inactive
same,Potency,[5],inactive
same,Potency,[8],inactive
same,Potency,[9],inactive
same,Potency,[10],inactive
same,Potency,[11],inactive
same,Potency,[19],inactive
same,Potency,[13],inactive
same,Potency,[14],inactive
same,Potency,[15],inactive
same,Potency,[16],inactive
same,Potency,[17],inactive
CCN(CC)c1c([N+](=O)[O-])cc(C(F)(F)F)c(N)c1[N+](=O)[O-],Potency,[20],12.3 µM (active)
same,Potency,[18],21.9 µM (active)
same,Potency,[2],inactive
same,Potency,[7],inactive
same,Potency,[11],inactive
same,Potency,[19],17.4 µM (active)
same,Potency,[13],6.92 µM (active)
same,Potency,[15],inactive
same,Potency,[17],inactive
OC(Cc1ccccc1Cl)(Cn1cncn1)C1(Cl)CC1 (stereo unspecified),Potency,[1],inactive
same,Potency,[18],49 µM (active)
same,Potency,[2],inactive
same,Potency,[3],inactive
same,Potency,[4],inactive
same,Potency,[5],inactive
same,Potency,[7],inactive
same,Potency,[9],inactive
same,Potency,[10],inactive
same,Potency,[12],inactive
same,Potency,[19],54.9 µM (active)
same,Potency,[14],inactive
same,Potency,[15],24.5 µM (active)
same,Potency,[16],inactive
same,Potency,[17],inactive
CC1(C)[C@H](C(=O)O[C@H](C#N)c2cccc(Oc3ccccc3)c2)[C@@H]1/C=C(\Cl)C(F)(F)F,Potency,[1],inactive
same,max response,[18],-24.1% (inactive)
same,Potency,[2],inactive
same,Potency,[3],inactive
same,Potency,[4],inactive
same,Potency,[5],inactive
same,Potency,[6],inactive
same,Potency,[8],inactive
same,Potency,[9],inactive
same,Potency,[10],inactive
same,Potency,[12],inactive
same,Potency,[14],inactive
same,Potency,[15],inactive
same,Potency,[16],inactive
same,Potency,[17],inactive
c1cc[c]([Sb]([c]2ccccc2)[c]2ccccc2)cc1,Potency,[1],inactive
same,Potency,[18],54.9 µM (active)
same,Potency,[2],inactive
same,Potency,[3],inactive
same,Potency,[4],inactive
same,Potency,[5],inactive
same,Potency,[6],inactive
same,Potency,[7],inactive
same,Potency,[8],inactive
same,Potency,[9],inactive
same,Potency,[10],inactive
same,Potency,[11],inactive
same,Potency,[12],inactive
same,Potency,[13],inactive
same,Potency,[15],inactive
same,Potency,[17],inactive
Cc1cc(C(C)(C)c2cc(C)c(O)c(C)c2)cc(C)c1O,Potency,[20],23.7 µM (active)
same,Potency,[18],18.9 µM (active)
same,Potency,[2],inactive
same,Potency,[7],inactive
same,Potency,[8],inactive
same,Potency,[19],21.2 µM (active)
same,Potency,[14],inactive
same,Potency,[15],inactive
same,Potency,[16],inactive
same,Potency,[17],inactive
O=[N+]([O-])c1cc([N+](=O)[O-])c2ccccc2c1,Potency,[20],inactive
same,max response,[18],4.65% (inactive)
same,Potency,[3],inactive
same,Potency,[6],inactive
same,Potency,[7],inactive
same,Potency,[9],inactive
same,Potency,[10],inactive
same,Potency,[19],inactive
same,Potency,[13],inactive
O=C(Nc1ccc2[nH]ccc2c1)c1cc2cc(F)ccc2n1Cc1cccc(F)c1,Potency,[20],inactive
same,Potency,[2],inactive
same,Potency,[3],inactive
same,Potency,[5],inactive
same,Potency,[6],inactive
same,Potency,[7],inactive
same,Potency,[8],inactive
same,Potency,[9],inactive
same,Potency,[10],inactive
same,Potency,[11],inactive
same,Potency,[19],inactive
same,Potency,[13],inactive
same,Potency,[14],inactive
same,Potency,[16],inactive
same,Potency,[17],inactive

# — PubChem BioAssay (Tox21)
